Assay outcomes from PubChem BioAssay.
FUS suppressor – rescues growth of FUS-expressing yeast. S. cerevisiae FUS-expressing, growth rescue, OD600, 24 h. AID 1347120. Potency, µM (series often up to 76.6 µM), usual class: activators. hit rate 0.24% among 390,000;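 note: plate controls were DMSO vehicle for no effect and reference control for full effect; nearly all actives have a fitted effect of over 55% in size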
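Yeast expressing FUS under galactose induction, OD 0.005 in 2% galactose medium; compounds in a dilution series, 24 h at 30C. Growth rescue by absorbance at 600 nm; CP55940 positive control, DMSO negative.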
Abeta yeast res – compounds reversing amyloid beta toxicity in yeast | yeast expressing A-beta42, growth rescue, OD600, 48 h; response scale: 0% DMSO, 100% iron-clioquinol control | Potency, µM (series often up to 46.1 µM), hits mostly activators | AID 1347071 | hit rate 0.063% among 410,000; note: nearly all actives have a fitted effect of over 55% in size
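Yeast A-beta toxicity model in growth medium with pinned compounds, 48 h at 30 C; growth read as absorbance at 600 nm. Normalized to FeCl3/clioquinol equimolar mix (positive) and DMSO (negative).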
aSyn yeast inh – inhibitors of alpha-synuclein toxicity in yeast; hit rate 0.14% among 370,000; AID 652106; Yeast expressing alpha-synuclein, growth rescue, BacTiter-Glo, 24 h; Potency, µM (doses to about 46.1 µM), for the others: at the highest dose growth rescue (activation), hits mostly activators; note: % of control where 0% means no effect; nearly all actives have a fitted effect of over 65% in size
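Rescue of yeast growth: cells expressing toxic alpha-synuclein, induced in galactose at OD600 0.02, incubated with compound 24 h at 30 C. ATP luminescence quantified growth; inhibitors of toxicity appear as activators.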
TDP-43 yeast inh – inhibitors of TDP-43 toxicity in yeast | TDP-43 expressing yeast growth rescue, BacTiter-Glo, 24 h | Potency, µM (highest dose often 46.1 µM), for inactives: top-dose growth rescue (activation), most hits filed as activators | hit rate 1.8% among 410,000; note: % of control where 0% means no effect; nearly all actives have a fitted effect of over 50% in size
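Growth rescue of TDP-43-toxic yeast measured as ATP luminescence (BacTiter-Glo). Cells grown to mid-log in raffinose, induced in galactose at OD600=0.02, exposed to compound 24 hr at 30 deg C.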
* hit, by the source's call; i = inactive; u = inconclusive; x = not tested or not shown; [ ] = remark or other dose. Compounds with a hit are over-represented: about 2.1% of the library has one in this group of screens. Calls come from the whole dose curve; as a rule, active = well fitted curve in the direction sought with a large enough effect; inconclusive = small, poorly fitted or top-dose-only effect, or another doubt; inactive = no such curve, though single readings can be large; an effect the other way counts as inactive or inconclusive. Potency is the fitted concentration of half-maximal effect.

SMILES	FUS suppressor	Abeta yeast res	aSyn yeast inh	TDP-43 yeast inh
O=C1c2cccnc2-c2ncccc21	i	i	-11.9%	2.2%
Cc1cc(C(=O)CSc2nc3ccccc3o2)c(C)n1C1CC1	i	i	7.9%	22.4µM*
CCc1ccc(OC(C)C(=O)N2CCC(c3nc4ccccc4o3)CC2)cc1 (stereo not drawn)	i	i	x	u
COc1ccc(OCCn2cc(C(=O)c3ccco3)c3ccccc32)cc1	i	u	x	17.8µM*
COc1ccc(C2=NOC(Cn3nc(C(=O)NCc4cccs4)cc3-c3ccccc3)C2)cc1 (stereo not drawn)	i	i	1.0%	u
Cc1cc2nnc(SCc3ccc(F)cc3)n2c2ccccc12	i	i	23.7%	35.5µM*
Cc1ccc(C(=O)OCc2nnc(-c3ccccc3)o2)o1	i	i	21.3%	17.8µM*
CCOc1ccc(Nc2nc(N)c(C(=O)c3ccccc3Cl)s2)cc1	i	i	x	35.5µM*
CC[N+](CC)(CC)CCOc1ccc(/C=C/c2ccccc2)cc1	i	i	10.2%	35.5µM*
COc1ccc(N2CCN(C(=O)c3ccc4c(=O)n5c(nc4c3)CCCCC5)CC2)cc1	i	i	-0.4%	18.1%
NNC(=O)COc1ccc2oc3c(c2c1)CCCC3	i	i	-11.2%	13.8%
Cc1nc(-c2cccnc2)sc1C(=O)Nc1ccc(C(F)(F)F)cc1	i	i	-3.6%	11.2µM*
CNc1cncc(-c2c(OC)cccc2OC)n1	i	i	-4.0%	3.8%
Cc1ccc(S(=O)(=O)N2CCCCC2C(=O)N(C)c2ccccc2)cc1 (stereo not drawn)	i	i	-0.6%	3.7%
Cc1ccc(S(=O)(=O)N(C)C)cc1NC(=O)CCNC(=O)c1ccco1	i	i	-2.4%	0.9%
O=[N+]([O-])c1ccc(N2CCc3ccccc3C2)nc1	i	i	-4.4%	12.6µM*
N#Cc1c(N)nc2c(c1-c1ccc(Br)s1)CCCC2	x	i	-1.8%	11.5%
Cc1cccc(NNC(N)=S)c1	i	i	5.3%	3.7%
O=C(c1ccccc1I)N1CCC(Oc2cccnc2)CC1	i	x	x	x
COc1ccc(S(=O)(=O)N2CCOC23CCN(C(=O)c2c(F)cccc2Cl)CC3)cc1	i	u	3.1%	17.8µM*
CCOC(=O)c1ccc(NC(=O)c2c(NCc3ccc(OC)c(OC)c3OC)sc3c2CCC(C)C3)cc1 (stereo not drawn)	i	i	x	26.0%
CC(C)(C)N1C(=O)[C@H]2[C@@H](c3ccc(Br)cc3)N3C(=O)N(c4ccccc4)C(=O)[C@@]3(Cc3ccccc3)[C@H]2C1=O	u	i	13.8%	-4.4%
OC[C@@H]1[C@@H](c2ccccc2)C(c2ccccc2)=NN1c1ccccc1	i	u	u	12.6µM*
COC(=O)CCCn1c(C)cc(C(=O)CCl)c1C	i	i	-34.7%	20µM*
Oc1c(C(c2ccccn2)N2CCC(Cc3ccccc3)CC2)cc(Cl)c2cccnc12 (stereo not drawn)	25.1µM*	i	-3.5%	18.6%[9.22 µM]
SMILES	FUS suppressor	Abeta yeast res	aSyn yeast inh	TDP-43 yeast inh
Cn1nccc1-c1coc2c(C(=O)NCC3CCOCC3)cccc12	i	i	-9.9%	12.8%
CNc1cncc(-c2cccc(OC)c2F)n1	i	i	3.0%	28.2µM*
O=C1c2ccsc2SCCN1Cc1ccc(F)cc1	i	i	u	u
COc1ccc(NC(C)(C)c2nnnn2-c2c(C)cccc2C)cc1	i	i	11.0%	12.6µM*
CCCOc1ccc(-c2nnc(-c3ccco3)o2)cc1	i	i	-1.6%	u
COc1ccc(NCc2cc3cc4c(cc3n(CC(=O)Nc3ccc(C)cc3)c2=O)OCO4)cc1	14.1µM*	i	-0.8%	-6.1%
Cc1cc(S(=O)(=O)Nc2ccc3ccccc3c2)c(C)s1	i	i	17.8µM*	u
C[C@@H](NC(=O)c1nc[nH]c1C(=O)N[C@@H](Cc1ccccc1)C(=O)OC(C)(C)C)c1ccccc1	20µM*	i	0.9%	-18.2%
CCOC(=O)c1cccc(NC(=O)CC2C(=O)N(c3ccc(Cl)cc3)C(=O)N2C2CCCC2)c1 (stereo not drawn)	u	i	x	7.0%
